The whole screen tested about 5,500 compounds, of which about 2,000 (36%) were called active. About 18% were inconclusive and are not listed. No stated cut-off is given here; in the data, active means normalized growth mostly below about 0.91 (no sharp cut-off); inconclusive means no clear call, values can overlap the other calls; inactive means mostly above about 0.92. This is one part of the list.
Experiment: chemical genetic growth profiling, strain panel (AID 1159580);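 further: tested at 20 µM; growth read once vehicle control cultures reached saturation at 30 °C; 1 = growth at the plate median or of vehicle wells; lower values mean less growth of the strain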
Details: growth OD

Measured: normalized growth

CCCCC(=O)N(Cc1ccc(-c2ccccc2-c2nn[nH]n2)cc1)[C@H](C(=O)O)C(C)C
inactive: S. cerevisiae deletion strains, locus YJR066W, strain TOR1, hits give low values 0.959 | S. cerevisiae deletion strains, locus YJR075W, strain HOC1, hits give low values 1 | S. cerevisiae deletion strains, locus YKL009W, strain mrt4, hits give low values 0.968 | S. cerevisiae deletion strains, locus YKL068W, hits give low values 0.964 | S. cerevisiae deletion strains, locus YKL085W, strain MDH1 (second series), hits give low values 0.959 | S. cerevisiae deletion strains, locus YKL085W, strain MDH1, hits give low values 0.959 | S. cerevisiae deletion strains, locus YKL160W, strain elf1, hits give low values 1.01 | S. cerevisiae deletion strains, locus YKL190W, strain CNB1, hits give low values 0.986 | S. cerevisiae deletion strains, locus YKR001C, strain vps1, hits give low values 0.987 | S. cerevisiae deletion strains, locus YKR026C, strain gcn3, hits give low values 0.985 | S. cerevisiae deletion strains, locus YKR091W, strain srl3, hits give low values 0.981 | S. cerevisiae deletion strains, locus YLL001W, strain dnm1, hits give low values 0.993 | S. cerevisiae deletion strains, locus YLL026W, hits give low values 0.998 | S. cerevisiae deletion strains, locus YLL041C, strain sdh2, hits give low values 1 | S. cerevisiae deletion strains, locus YLR027C, strain aat2, hits give low values 0.999 | S. cerevisiae deletion strains, locus YLR039C, strain RIC1, hits give low values 0.963 | S. cerevisiae deletion strains, locus YLR058C, strain SHM2, hits give low values 1 | S. cerevisiae deletion strains, locus YLR102C, strain apc9, hits give low values 0.975 | S. cerevisiae deletion strains, locus YLR113W, strain HOG1, hits give low values 0.987 | S. cerevisiae deletion strains, locus YLR221C, strain rsa3, hits give low values 0.977 | S. cerevisiae deletion strains, locus YLR258W, strain gsy2, hits give low values 0.989 | S. cerevisiae deletion strains, locus YLR262C, strain YPT6 (second series), hits give low values 1 | S. cerevisiae deletion strains, locus YLR262C, strain YPT6, hits give low values 0.981 | S. cerevisiae deletion strains, locus YLR268W, strain sec22, hits give low values 0.977 | S. cerevisiae deletion strains, locus YLR320W, strain mms22, hits give low values 0.993 | S. cerevisiae deletion strains, locus YLR330W, strain CHS5, hits give low values 0.99 | S. cerevisiae deletion strains, locus YLR342W, strain FKS1 (second series), hits give low values 1.01 | S. cerevisiae deletion strains, locus YLR342W, strain FKS1, hits give low values 1.02 | S. cerevisiae deletion strains, locus YLR357W, strain rsc2, hits give low values 0.976 | S. cerevisiae deletion strains, locus YLR370C, strain arc18, hits give low values 1 | S. cerevisiae deletion strains, locus YLR371W, strain rom2, hits give low values 0.977 | S. cerevisiae deletion strains, locus YLR384C, strain iki3, hits give low values 1.01 | S. cerevisiae deletion strains, locus YLR418C, strain cdc73, hits give low values 0.989 | S. cerevisiae deletion strains, locus YML016C, strain PPZ1, hits give low values 0.994 | S. cerevisiae deletion strains, locus YML032C, strain rad52, hits give low values 0.985 | S. cerevisiae deletion strains, locus YML120C, strain ndi1, hits give low values 0.981 | S. cerevisiae deletion strains, locus YML124C, strain tub3, hits give low values 0.985 | S. cerevisiae deletion strains, locus YMR058W, strain fet3, hits give low values 0.982 | S. cerevisiae deletion strains, locus YMR078C, strain ctf18, hits give low values 0.995 | S. cerevisiae deletion strains, locus YMR125W, strain sto1, hits give low values 0.932 | S. cerevisiae deletion strains, locus YMR129W, hits give low values 0.983 | S. cerevisiae deletion strains, locus YMR205C, strain PFK2, hits give low values 0.994 | S. cerevisiae deletion strains, locus YMR223W, strain ubp8, hits give low values 0.994 | S. cerevisiae deletion strains, locus YMR231W, strain pep5, hits give low values 1 | S. cerevisiae deletion strains, locus YMR263W, strain SAP30, hits give low values 0.975 | S. cerevisiae deletion strains, locus YMR307W, strain GAS1, hits give low values 1.04 | S. cerevisiae deletion strains, locus YNL067W, strain RPL9B, hits give low values 0.985 | S. cerevisiae deletion strains, locus YNL071W, strain lat1, hits give low values 0.991 | S. cerevisiae deletion strains, locus YNL128W, strain TEP1, hits give low values 0.969 | S. cerevisiae deletion strains, locus YNL153C, strain GIM3, hits give low values 0.991 | S. cerevisiae deletion strains, locus YNL183C, strain NPR1, hits give low values 0.956 | S. cerevisiae deletion strains, locus YNL209W, strain ssb2, hits give low values 0.989 | S. cerevisiae deletion strains, locus YNL233W, strain BNI4, hits give low values 0.995 | S. cerevisiae deletion strains, locus YNL248C, strain rpa49, hits give low values 0.947 | S. cerevisiae deletion strains, locus YNL250W, strain rad50, hits give low values 0.944 | S. cerevisiae deletion strains, locus YNL271C, strain bni1, hits give low values 0.98 | S. cerevisiae deletion strains, locus YNL298W, strain CLA4, hits give low values 0.971 | S. cerevisiae deletion strains, locus YNL307C, strain MCK1, hits give low values 0.98 | S. cerevisiae deletion strains, locus YNL322C, strain KRE1 (second series), hits give low values 0.988 | S. cerevisiae deletion strains, locus YNL322C, strain KRE1, hits give low values 0.981 | S. cerevisiae deletion strains, locus YNR049C, strain mso1, hits give low values 0.965 | S. cerevisiae deletion strains, locus YNR052C, strain pop2, hits give low values 0.991 | S. cerevisiae deletion strains, locus YOL006C, strain TOP1, hits give low values 1.01 | S. cerevisiae deletion strains, locus YOL012C, strain htz1 1.43 | S. cerevisiae deletion strains, locus YOL147C, strain pex11, hits give low values 0.98 | S. cerevisiae deletion strains, locus YOR001W, strain rrp6, hits give low values 0.988 | S. cerevisiae deletion strains, locus YOR061W, strain CKA2, hits give low values 0.985 | S. cerevisiae deletion strains, locus YOR069W, strain VPS5, hits give low values 0.989 | S. cerevisiae deletion strains, locus YOR070C, strain gyp1, hits give low values 0.994 | S. cerevisiae deletion strains, locus YOR080W, strain dia2, hits give low values 0.988 | S. cerevisiae deletion strains, locus YOR083W, strain WHI5, hits give low values 1.01 | S. cerevisiae deletion strains, locus YOR106W, strain vam3, hits give low values 0.998 | S. cerevisiae deletion strains, locus YOR136W, strain idh2, hits give low values 0.991 | S. cerevisiae deletion strains, locus YOR144C, strain elg1, hits give low values 0.988 | S. cerevisiae deletion strains, locus YOR231W, strain MKK1, hits give low values 0.963 | S. cerevisiae deletion strains, locus YOR265W, strain rbl2, hits give low values 0.999 | S. cerevisiae deletion strains, locus YOR270C, strain vph1, hits give low values 0.997 | S. cerevisiae deletion strains, locus YOR290C, strain snf2, hits give low values 0.962 | S. cerevisiae deletion strains, locus YOR316C, strain cot1, hits give low values 0.98 | S. cerevisiae deletion strains, locus YPL051W, strain arl3, hits give low values 1.01 | S. cerevisiae deletion strains, locus YPL055C, strain LGE1, hits give low values 0.974 | S. cerevisiae deletion strains, locus YPL078C, strain atp4, hits give low values 0.989 | S. cerevisiae deletion strains, locus YPL106C, strain sse1, hits give low values 0.956 | S. cerevisiae deletion strains, locus YPL240C, strain hsp82, hits give low values 1 | S. cerevisiae deletion strains, locus YPL241C, strain CIN2, hits give low values 0.991 | S. cerevisiae deletion strains, locus YPL256C, strain CLN2, hits give low values 0.908 | S. cerevisiae deletion strains, locus YPR119W, strain clb2, hits give low values 0.991 | S. cerevisiae deletion strains, locus YPR141C, strain kar3, hits give low values 0.963 | S. cerevisiae deletion strains, locus YPR163C, strain tif3, hits give low values 0.978 | S. cerevisiae deletion strains, locus YPR167C, strain met16, hits give low values 0.976 | S. cerevisiae deletion strains, strain wtn01, hits give low values 0.96 | S. cerevisiae strains, strain wild type, hits give low values 0.973

Source: PubChem BioAssay AID1159580 (chemical genetic matrix, 2015)
